In PubChem BioAssay AID1159580 (chemical genetic matrix, 2015):
About 2,000 (36%) of roughly 5,500 compounds were called active. Another 18% or so got no clear call; they are omitted. No stated cut-off is given here; in the data, active means normalized growth mostly below about 0.91 (no sharp cut-off); inconclusive means no clear call, values can overlap the other calls; inactive means mostly above about 0.92. Some of the results follow.

Test: chemical genetic growth profiling, strain panel (AID 1159580);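 further: tested at 20 µM; growth read once vehicle control cultures reached saturation at 30 °C; 1 = growth at the plate median or of vehicle wells; lower values mean less growth of the strain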
Details: S. cerevisiae deletion strains, growth OD

Measured: normalized growth

COC(=O)[C@]1(C)CC[C@]2(C)CC[C@]3(C)C4=CC=C5C(=CC(=O)C(O)=C5C)[C@]4(C)CC[C@@]3(C)[C@@H]2C1
active: locus YAL013W, strain DEP1, active compounds read low 0.592 | locus YAL021C, strain ccr4, active compounds read low 0.878 | locus YAL026C, strain drs2, active compounds read low 0.592 | locus YAL030W, strain snc1, active compounds read low 0.823 | locus YBL061C, strain skt5, active compounds read low 0.635 | locus YBR009C, strain hhf1, active compounds read low 0.691 | locus YBR023C, strain chs3, active compounds read low 0.595 | locus YBR229C, strain ROT2, active compounds read low 0.905 | locus YBR231C, strain swc5, active compounds read low 0.503 | locus YBR279W, strain paf1, active compounds read low 0.755 | locus YCL011C, strain gbp2, active compounds read low 0.723 | locus YCL016C, strain dcc1, active compounds read low 0.827 | locus YCL069W, strain vba3, active compounds read low 0.775 | locus YCR088W, strain abp1, active compounds read low 0.864 | locus YDL035C, strain GPR1, active compounds read low 0.703 | locus YDL074C, strain BRE1, active compounds read low 0.622 | locus YDL101C, strain DUN1, active compounds read low 0.648 | locus YDL134C, strain PPH21, active compounds read low 0.755 | locus YDL192W, strain arf1, active compounds read low 0.889 | locus YDR001C, strain nth1, active compounds read low 0.922 | locus YDR069C, strain doa4, active compounds read low 0.514 | locus YDR137W, strain rgp1, active compounds read low 0.693 | locus YDR150W, strain NUM1, active compounds read low 0.835 | locus YDR159W, strain sac3, active compounds read low 0.621 | locus YDR162C, strain NBP2, active compounds read low 0.419 | locus YDR195W, strain ref2 1.24 [resistant] | locus YDR297W, strain sur2, active compounds read low 0.646 | locus YDR318W, strain mcm21, active compounds read low 0.852 | locus YDR334W, strain swr1, active compounds read low 0.553 | locus YDR335W, strain msn5, active compounds read low 0.733 | locus YDR392W, strain spt3, active compounds read low 0.149 | locus YDR502C, strain sam2, active compounds read low 0.878 | locus YEL003W, strain gim4, active compounds read low 0.841 | locus YEL037C, strain rad23, active compounds read low 0.814 | locus YEL061C, strain CIN8 (second series), active compounds read low 0.784 | locus YEL061C, strain CIN8, active compounds read low 0.76 | locus YER015W, strain faa2, active compounds read low 0.687 | locus YER016W, strain bim1, active compounds read low 0.78 | locus YER111C, strain swi4, active compounds read low 0.573 | locus YER155C, strain BEM2 (second series), active compounds read low 0.572 | locus YER155C, strain BEM2, active compounds read low 0.846 | locus YER167W, strain BCK2, active compounds read low 0.837 | locus YFR010W, strain ubp6, active compounds read low 0.777 | locus YGL086W, strain mad1, active compounds read low 0.921 | locus YGL167C, strain pmr1, active compounds read low 0.881 | locus YGL173C, strain kem1, active compounds read low 0.439 | locus YGL227W, strain vid30, active compounds read low 0.879 | locus YGL240W, strain doc1, active compounds read low 0.874 | locus YGL248W, strain PDE1, active compounds read low 0.675 | locus YGL253W, strain hxk2, active compounds read low 0.584 | locus YGR135W, strain pre9, active compounds read low 0.843 | locus YHR013C, strain ard1, active compounds read low 0.597 | locus YHR027C, strain rpn1, active compounds read low 0.514 | locus YHR030C, strain SLT2, active compounds read low 0.736 | locus YHR129C, strain ARP1, active compounds read low 0.693 | locus YHR142W, strain chs7, active compounds read low 0.488 | locus YIL066C, strain RNR3, active compounds read low 0.523 | locus YIL073C, strain SPO22, active compounds read low 0.531 | locus YIL125W, strain kgd1, active compounds read low 0.892 | locus YJL092W, strain hpr5, active compounds read low 0.836 | locus YJL095W, strain BCK1 (second series), active compounds read low 0.615 | locus YJL095W, strain BCK1, active compounds read low 0.634 | locus YJL115W, strain asf1, active compounds read low 0.884 | locus YJL129C, strain trk1, active compounds read low 0.625 | locus YJL134W, strain LCB3, active compounds read low 0.921 | locus YJL154C, strain vps35, active compounds read low 0.907 | locus YJL164C, strain tpk1, active compounds read low 0.616 | locus YJL166W, strain qcr8, active compounds read low 0.509 | locus YJL187C, strain SWE1 (second series), active compounds read low 0.455
inactive: locus YBR021W, strain FUR4, active compounds read low 1.02 | locus YBR171W, strain sec66, active compounds read low 0.949 | locus YCL029C, strain bik1, active compounds read low 0.94 | locus YDL005C, strain med2, active compounds read low 0.956 | locus YDL040C, strain nat1, active compounds read low 0.996 | locus YDL185W, strain tfp1, active compounds read low 0.91 | locus YDR101C, strain arx1, active compounds read low 0.935 | locus YDR388W, active compounds read low 0.96 | locus YER110C, active compounds read low 0.986 | locus YGL078C, strain dbp3, active compounds read low 0.944 | locus YGR252W, strain gcn5, active compounds read low 0.932 | locus YHR079C, strain IRE1 (second series), active compounds read low 0.977 | locus YHR094C, strain hxt1, active compounds read low 0.965 | locus YHR200W, strain rpn10, active compounds read low 0.929 | locus YIR030C, strain dcg1, active compounds read low 0.961 | locus YJL168C, strain set2, active compounds read low 0.968
